The results in this text go back to PubChem BioAssay.

Assay [1] is described as follows: HepG2 liver cancer cell viability effects, profiling panel, resazurin fluorescence, 24 h, PK04 Diversity Set (AID 1172). The conditions noted are these: higher = more signal. (In general: Resazurin is reduced to fluorescent resorufin, in cell work by metabolically active cells.)
Assay [2] can be described thus: basal S. cerevisiae growth modulation, no modifier, primary screen, OD600, strain BY4716, 24 h, basal condition (AID 1173). As to conditions: OD600, 24 h, higher = more signal, called active from +8 up or from −8 down.
Assay [3] can be described thus: MM1S myeloma cell viability, profiling panel, resazurin fluorescence, basal, 24 h, PK04 Diversity Set (AID 1174).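 Note: MM1S multiple myeloma cell line.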 The conditions noted are these: higher = more signal, called active from +8 up or from −8 down.
The target in assay [4] is Dihydroorotate dehydrogenase (quinone), mitochondrial (Plasmodium falciparum (isolate 3D7)) (UniProt Q08210). The assay can be described thus: PfDHODH enzyme inhibitors, primary screen, biochemical, C-terminal His tag, absorbance 600 nm (AID 1175).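 Note: recombinant parasite enzyme with a five histidine tag at its C terminus.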 The conditions noted are these: DCIP absorbance 600 nm, higher = more signal, called active from +8 up or from −8 down.
Assay [5] in a line: P. aeruginosa biofilm formation inhibitors, primary screen, strain PAO1, LB-PBS medium, absorbance 600 nm (AID 1176). As to conditions: P. aeruginosa PAO1 growth/biofilm, A600, 12 h; higher = more signal.
A short description of assay [6]: S. cerevisiae RM11-1a growth modifiers, primary screen, strain RM11-1a, OD600, basal, 24 h (AID 1177).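 Note: cultures grown under basal conditions with no added stressor.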 The conditions noted are these: OD600, 24 h, higher = more signal, called active from +8 up or from −8 down.
The nature of assay [7]: E. coli acrAB mutant growth effects, primary screen, E. coli filamentation inducers, strain DRC39, OD650, 24 h (AID 1178).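 Note: growth measured as culture turbidity by optical density at 650 nm.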 As to conditions: higher = more signal, called active from +8 up or from −8 down.
The nature of assay [8]: E. coli acrAB mutant growth effects, primary screen, E. coli filamentation inducers, strain DRC39, OD650, 48 h (AID 1179).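 Note: screen aims at cell division blockers that make cells filament.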 As to conditions: E. coli DRC39 delta-acrAB growth, higher = more signal, called active from +8 up or from −8 down.
Assay [9] can be described thus: RPMI8226 myeloma cell viability, profiling panel, resazurin fluorescence, basal, 24 h, PK04 Diversity Set (AID 1180).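 Note: RPMI8826 multiple myeloma cell line at 5000 cells per well.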 As to conditions: higher = more signal.
Assay [10] concerns the target E3 ubiquitin-protein ligase XIAP (Homo sapiens) (UniProt P98170). The assay can be described thus: XIAP binders, primary screen, biophysical, small-molecule microarray, fluorescence 635 nm (AID 1181).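 Note: score merges 667 nm emission and signal to noise over triplicate slides.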 The conditions noted are these: small-molecule microarray binding, higher = more signal.
The test system of assay [11] is XIP peptide (Xip251-270) binding. The assay can be described thus: small-molecule binders of XIP peptide, primary screen, biochemical, small-molecule microarray, fluorescence 635/667 nm, 0.1 µg/mL protein (AID 1182). The conditions noted are these: fluorescent protein binding, 635 nm, higher = more signal, called active from +8 up or from −8 down.
Assay [12] relates to XIP peptide (Xip251-270). The assay can be described thus: small-molecule binders of XIP peptide, primary screen, biochemical, small-molecule microarray, fluorescence 635/667 nm, 0.5 µg/mL protein (AID 1183). As to conditions: small-molecule microarray binding, fluorescence 635 nm; higher = more signal.
Assay [13] can be described thus: Plasmodium falciparum growth inhibition, primary screen, strain 3D7, DAPI fluorescence, 100 nL (AID 1184).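 Note: parasites grown inside human red blood cells in medium with human serum.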 The conditions noted are these: P. falciparum 3D7 growth, 3 d, higher = more signal.
The target of assay [14] is Homeobox protein Hox-A13 (Mus musculus) (UniProt Q62424). The assay can be described thus: inhibitors of HoxA13-DNA binding, primary screen, biochemical, fluorescence polarization, labeled oligonucleotide (AID 1185). As to conditions: 15 min, higher = more signal, called active from +8 up or from −8 down.
Assay [15] can be described thus: inhibitors of hydroxyurea-induced Chk1 phosphorylation, primary screen, imaging, HeLa, phospho-Chk1 antibody, percent positive cells (AID 1186). The conditions noted are these: hydroxyurea-induced phospho-Chk1 immunofluorescence imaging, higher = more signal.
Assay [16] can be described thus: inhibitors of hydroxyurea-induced Chk1 phosphorylation, primary screen, imaging, HeLa, phospho-Chk1 nuclear intensity (AID 1187). The conditions noted are these: hydroxyurea-induced phospho-Chk1 immunofluorescence imaging, higher = more signal.

Calls of active or inactive are those of the source. Unless noted, the rule behind the calls is not given here.

Chain of Homeobox protein Hox-A13 (Mus musculus) (Q62424 whole entry, looked up): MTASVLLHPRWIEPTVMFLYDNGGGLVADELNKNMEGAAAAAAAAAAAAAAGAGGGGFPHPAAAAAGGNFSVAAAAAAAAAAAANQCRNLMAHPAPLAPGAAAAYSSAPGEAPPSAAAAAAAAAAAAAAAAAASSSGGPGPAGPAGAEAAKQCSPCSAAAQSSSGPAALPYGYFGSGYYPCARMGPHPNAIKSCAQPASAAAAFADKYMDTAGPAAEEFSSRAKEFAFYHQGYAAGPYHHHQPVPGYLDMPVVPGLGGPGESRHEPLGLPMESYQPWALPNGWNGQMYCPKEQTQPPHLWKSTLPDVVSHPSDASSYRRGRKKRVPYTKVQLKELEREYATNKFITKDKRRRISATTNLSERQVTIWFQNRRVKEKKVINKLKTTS
Chain of Dihydroorotate dehydrogenase (quinone), mitochondrial (Plasmodium falciparum (isolate 3D7)) (Q08210 whole entry, looked up): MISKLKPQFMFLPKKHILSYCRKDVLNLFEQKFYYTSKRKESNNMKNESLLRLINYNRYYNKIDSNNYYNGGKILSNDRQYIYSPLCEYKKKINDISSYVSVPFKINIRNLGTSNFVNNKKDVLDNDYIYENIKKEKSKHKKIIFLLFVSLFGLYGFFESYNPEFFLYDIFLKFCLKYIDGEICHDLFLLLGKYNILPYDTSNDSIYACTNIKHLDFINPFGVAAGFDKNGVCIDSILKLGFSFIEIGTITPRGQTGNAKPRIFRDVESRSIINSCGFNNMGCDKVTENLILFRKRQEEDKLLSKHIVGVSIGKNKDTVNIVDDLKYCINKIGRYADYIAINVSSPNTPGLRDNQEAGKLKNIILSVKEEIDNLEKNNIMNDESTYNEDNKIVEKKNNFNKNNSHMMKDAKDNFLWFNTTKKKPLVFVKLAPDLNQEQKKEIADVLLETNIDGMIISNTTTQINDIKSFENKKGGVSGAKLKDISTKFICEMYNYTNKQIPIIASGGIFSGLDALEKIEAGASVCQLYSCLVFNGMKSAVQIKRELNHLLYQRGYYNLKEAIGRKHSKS
Chain of E3 ubiquitin-protein ligase XIAP (Homo sapiens) (P98170 whole entry, looked up): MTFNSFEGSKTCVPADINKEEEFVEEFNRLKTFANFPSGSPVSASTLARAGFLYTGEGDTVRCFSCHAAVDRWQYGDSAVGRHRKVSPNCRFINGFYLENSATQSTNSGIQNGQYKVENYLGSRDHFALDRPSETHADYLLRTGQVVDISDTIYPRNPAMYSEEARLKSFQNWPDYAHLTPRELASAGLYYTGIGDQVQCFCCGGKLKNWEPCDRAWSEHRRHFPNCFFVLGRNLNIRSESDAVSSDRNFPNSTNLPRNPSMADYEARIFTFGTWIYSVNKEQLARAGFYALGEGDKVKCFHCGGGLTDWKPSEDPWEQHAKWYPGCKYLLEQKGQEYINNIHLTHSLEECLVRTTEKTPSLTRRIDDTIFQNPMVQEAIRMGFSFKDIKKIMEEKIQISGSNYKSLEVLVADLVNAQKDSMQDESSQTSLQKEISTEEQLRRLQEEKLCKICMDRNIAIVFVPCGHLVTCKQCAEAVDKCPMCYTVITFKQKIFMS

With `O=C(N1CCCCC1)[C@@]1(CCS(=O)(=O)c2ccccc2)N=C(c2ccc(OCCCO)cc2)O[C@H]1c1ccccc1`, the z-score in [1] was 0.233; in [2] it was 0.0247 (inactive); in assay [3], -2.91 (inactive); in [5], -1.01 (inactive); in [6], 0.0929 (inactive); in assay [7], 1.33 (inactive). The z-score in assay [8] is 0.561 (inactive); in assay [9], -2.78; in assay [13], -2.24; in assay [14] it was -3.65 (inactive); in [15], -0.61 (inactive); in assay [16] it was -0.262 (inactive). For the same molecule, the composite z-score in assay [4] is 1.05 (inactive); in assay [10] it was 0.198; in assay [11], -0.43 (inactive); in assay [12] it was 0.23.

On to `C=C(CCCC)C(=O)CC[C@@H](OC(C)=O)c1ccccc1OCCO`, for which the z-score in assay [1] was -0.0263; in assay [2], -12.5 (active); in assay [3], 0.304 (inactive); in assay [5], 0.0022 (inactive); in assay [6], 2.05 (inactive); in assay [7], 0.662 (inactive). Moreover, the z-score is 0.378 (inactive) in assay [8]; -0.277 in [9]; -1.77 in assay [13]; -4.53 (inactive) in assay [14]; -0.21 (inactive) in assay [15]; -0.223 (inactive) in assay [16]. The composite z-score was -2.71 (inactive) in assay [4], -0.193 in assay [10], 0.144 (inactive) in [11] and -1.02 in assay [12].

Regarding `COc1ccc([Si](C)(C)[C@@H]2[C@@H](CCO)O[C@]3(C(=O)N(Cc4ccccc4)c4ccccc43)[C@H]2C)cc1`, the z-score in assay [1] was -1; in assay [2] it was 0.212 (inactive); in assay [3] it was -0.604 (inactive); in [5] it was 0.13 (inactive); in [6] it was 0.347 (inactive); in assay [7], 0.916 (inactive). The z-score in assay [8] was -0.326 (inactive); in assay [9], -0.372; in assay [13], -1.96; in assay [14], 0.563 (inactive); in [15] it was -0.0106 (inactive); in [16], 0.402 (inactive). Also, the composite z-score in [4] is 0.825 (inactive); in assay [10] it was -0.232; in assay [11], 0.151 (inactive); in assay [12] it was 0.283.

For the molecule `COC(=O)[C@H]1[C@@H]2COc3ccccc3[C@H]2N[C@H]1C(=O)OC`, the z-score was 0.0968 in assay [1]; -1.81 (inactive) in assay [2]; -0.586 (inactive) in assay [3]; -0.508 (inactive) in [5]; -0.398 (inactive) in assay [6]; 0.226 (inactive) in assay [7]. The z-score in assay [8] was 0.398 (inactive); in assay [9], -0.139; in assay [13], 0.535; in [14] it was -0.726 (inactive); in assay [15] it was -0.953 (inactive); in assay [16] it was -0.134 (inactive). The composite z-score is -16.2 (active) in [4], 0.0432 in [10], 0.22 (inactive) in assay [11] and 0.522 in assay [12].

Regarding `C=CCC(OC(C)=O)[C@@H]1[C@@H](N(Cc2cccc3ccccc23)C(=O)c2ccc(C)cc2)c2cc(OCCCO)ccc2N1C(=O)c1ccc(-c2ccccc2)cc1` (some centres undefined), the z-score in assay [1] was 0.335; in [2], -0.93 (inactive); in [3] it was 1.01 (inactive); in [5], -0.0178 (inactive); in assay [6], -1.51 (inactive); in assay [7], 0.611 (inactive). Besides, the z-score in [8] is 0.861 (inactive); in assay [9] it was 0.734; in assay [13] it was -1.93; in [14], -0.128 (inactive); in assay [15] it was -0.35 (inactive); in [16], -0.844 (inactive). Further, the composite z-score in [4] was -2 (inactive); in assay [10] it was 0.146; in assay [11] it was -0.115 (inactive); in assay [12], 0.481.

For `C#C[C@H](O[Si](C#Cc1ccccc1)(C(C)C)C(C)C)c1ccccc1`, the z-score in [1] is -0.271; in assay [2] it was -17.7 (active); in [3], -0.633 (inactive); in assay [5], 0.738 (inactive); in assay [6], -11.8 (active); in assay [7], -0.329 (inactive). The z-score is 0.127 (inactive) in assay [8]; -0.533 in [9]; -1.16 in assay [13]; -1.52 (inactive) in [14]; 0.116 (inactive) in assay [15]; 0.201 (inactive) in assay [16]. The composite z-score was -0.203 (inactive) in assay [4], 0.0049 in [10], 0.114 (inactive) in [11] and 0.311 in [12].

With `Cc1ccc(S[C@]2(C(=O)NC(C)C)CC(=O)N(Cc3cc(C(F)(F)F)cc(C(F)(F)F)c3)[C@@H]2c2ccc(CO)cc2I)cc1`, the z-score in assay [1] was 0.53; in [2], -2.86 (inactive); in assay [3] it was -2.27 (inactive); in assay [5], 0.447 (inactive); in assay [6] it was -0.59 (inactive); in assay [7] it was 0.498 (inactive). The z-score is 1.02 (inactive) in assay [8]; -2.55 in assay [9]; 0.201 in assay [13]; -2.81 (inactive) in assay [14]; 0.392 (inactive) in assay [15]; 0.52 (inactive) in assay [16]. In addition, the composite z-score in assay [4] was 0.4 (inactive); in assay [10], -0.209; in [11], 0.351 (inactive); in [12], 0.667.

With `CCCC[C@@H]1C[C@H]1[C@@H](NC(=O)c1ccccc1)c1ccccc1C(F)(F)F`, the z-score in assay [1] was 0.826; in assay [2] it was 0.66 (inactive); in [3], -0.159 (inactive); in assay [5] it was 0.951 (inactive); in [6], -0.114 (inactive); in assay [7], -0.372 (inactive). The z-score was -0.464 (inactive) in assay [8]; 0.0311 in assay [9]; -1.19 in [13]; 2.99 (inactive) in assay [14]; 0.726 (inactive) in assay [15]; 0.542 (inactive) in assay [16]. Also, the composite z-score in [4] was -0.454 (inactive); in assay [10], -0.261; in assay [11] it was 0.715 (inactive); in assay [12] it was 0.193.

Take `CC(C)[C@H]1NC(=O)[C@@]23C(=O)N[C@@H](Cc4ccccc4)C2[C@H](C)[C@@]2(C)O[C@H]2C3/C=C/C/C=C\CNC(=O)[C@H](C)NC1=O` (some centres undefined): the z-score in assay [1] was -0.546; in assay [2], 0.976 (inactive); in assay [3], 0.323 (inactive); in assay [5] it was 1.13 (inactive); in assay [6], 1.01 (inactive); in assay [7], -0.198 (inactive). Further, the z-score in assay [8] was -0.301 (inactive); in [9], 0.142; in assay [13], -0.162; in [14] it was -6.31 (inactive); in [15], 0.126 (inactive); in assay [16] it was 0.42 (inactive). Further, the composite z-score was -0.0591 (inactive) in assay [4], -0.129 in [10], -0.311 (inactive) in [11] and -0.791 in assay [12].
